# Results published in PubChem BioAssay (NCATS).
# Active and inactive are the calls of the source. Calls come from the whole dose curve; as a rule, active = well fitted activation curve with a large enough effect; inconclusive = small, poorly fitted or top-dose-only effect, or effect the other way; inactive = flat fitted curve, though single readings scatter.
# Experiment: Cellular Toxicity (caspase-3) Renal Proximal Tubule (AID 667);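 note: cells exposed to compound for 16 hours at 37 °C before detection; 0% = DMSO basal and 100% = 10 µM staurosporine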
# Conditions: renal proximal tubule cells; series mostly up to 91.7 µM; caspase-3 activation: at the top concentration
# Description: NIH Chemical Genomics Center [NCGC]
# NIH Molecular Libraries Screening Centers Network [MLSCN]
# National Institutes of Environmental Health Sciences [NIEHS]
# National Toxicology Program [NTP]
# We have developed a 1536-well cell-based assay for quantitative high throughput screening (qHTS) against a number of cell lines to determine in vitro caspase 3/7 activity of small molecules. This particular assay uses the primary kidney proximal tubule cells freshly isolated from rat.
# NCGC Assay Protocol Summary:
# The Caspase-Glo 3/7 assay (Promega) is a homogeneous method to measure caspase-3 and caspase-7 activities in cultured cells. The quantitation of caspase 3/7 activity is based on the cleavage of a peptide-aminoluciferin substrate. After caspase cleaves the substrate the free aminoluciferin is liberated and serves as the substrate of luciferase, which generates the light. The luminescent signal is proportional to the amount of caspase 3/7 activity present.
# Using the Caspase-Glo 3/7 assay, the amount of caspase 3/7 activity was measured in the rat kidney proximal tubule cells with complete culture medium following compound treatment for 16 hours. The assay was performed in opaque white 1536-well plates. In the screen, staurosporine and doxorubicin were used as positive controls. Library compounds were measured for their ability to cause the activation of caspase 3/7 in the cell line, as reflected by an increase in luminescence signal, in a concentration-dependent manner. Data were normalized to the controls for basal activity (DMSO only) and 100% stimulation (10 uM staurosporine). AC50 values were determined from concentration-response data modeled with the standard Hill equation.
# qHTS protocol for caspase 3/7 assay in rat kidney proximal tubule cells
# [Step] [Parameter] [Value] [Description]
# 1. Reagent; 5 uL; 1000 rat kidney proximal tubule cells/well
# 2. Time; 5 hr; 37 °C incubation
# 4. Controls; 23 nL; doxorubicin 7 pM to 100 uM & staurosporine 1.4 pM to 20 uM
# 5. Time; 16 hr; 37 °C incubation
# 6. Reagent; 5 uL; Caspase-Glo 3/7 reagent
# 7. Time; 1 hr; Room Temperature
# 8. Detection; Luminescence; Viewlux plate reader
# Keywords: caspase 3/7, apoptosis, rat kidney proximal tubule cells, luminescence, NTPHTS, NTPHTS_NCGC, NIEHS, EPA, DSSTox, MLSMR, MLSCN, NIH Roadmap, qHTS, NCGC
row,SMILES,caspase-3 activation
1,Nc1cccc(Cl)c1,-7.06% [at 91.7 µM] (inactive)
2,BrCC(Br)(Br)Br,29.4% [at 91.7 µM] (inactive)
3,O=[N+]([O-])/C=C/c1ccccc1,9.84% [at 91.7 µM] (inactive)
4,CCCCCC[N+](=O)[O-],1.06% (inactive)
5,CN(C)c1ccc(N=Nc2ccccc2)cc1,-18.8% [at 91.7 µM] (inactive)
6,O=[N+]([O-])c1ccc2c3c(cccc13)CC2,-10.1% [at 91.7 µM] (inactive)
7,CCOP(=S)(OCC)Oc1nc(Cl)c(Cl)cc1Cl,-2.71% [at 91.7 µM] (inactive)
8,Nc1ccc(Cl)c(Cl)c1,-13.6% (inactive)
9,ClC=CCl,14.3% (inactive)
10,O=S(=O)(O)F,-5.49% (inactive)
11,Cc1coc2c1CCC(C)C2 (stereo not given),5.95% (inactive)
12,Cc1cc(-c2ccc(N)c(C)c2)ccc1N,-6.2% (inactive)
13,CNC(=O)O/N=C/C(C)(C)S(C)=O (stereo not given),1.9% (inactive)
14,CN(C)c1ccc(N(C)C)cc1,-10.4% (inactive)
15,O=[N+]([O-])c1c(Cl)c(Cl)c(Cl)c(Cl)c1Cl,2.77% (inactive)
16,O=Cc1ccc2c(c1)OCO2,3.6% [at 91.7 µM] (inactive)
17,O=[N+]([O-])c1cccc(O)c1,-3.88% (inactive)
18,COC(=O)Nc1cccc(OC(=O)Nc2cccc(C)c2)c1,3.01% (inactive)
19,CCCCCCCCCCCOC(=O)c1ccccc1C(=O)OCCCCCCCCCCC,3.04% (inactive)
20,ClCCOCCCl,-5.54% (inactive)

row,SMILES,caspase-3 activation
1,ClCCBr,4.51% (inactive)
2,Clc1cc(Cl)c(Cl)c(Cl)c1,6.71% (inactive)
3,C=C(C)CCl,-3.81% [at 91.7 µM] (inactive)
4,CC(C)(Cl)Cl,-4.33% (inactive)
5,Nc1cccc2ccccc12,-1.7% (inactive)
6,O=Cc1ccc(Cl)cc1Cl,0.868% (inactive)
7,Clc1cccc(Cl)c1,-5.87% (inactive)
8,C=CC#N,2.11% (inactive)
9,Cc1ccc(N)cc1Cl,-2.51% [at 91.7 µM] (inactive)
10,C=CC(=O)OCC(C)C,1.39% (inactive)
11,[N-]=[N+]=[N-],-2% (inactive)
12,Nc1ccc(-c2ccc(N)cc2)cc1,-0.156% (inactive)
13,Cc1ccc(N)c(C)c1,-4.85% (inactive)
14,CC(C)(C)c1ccccc1O,-7.04% (inactive)
15,Nc1c(Br)cc([N+](=O)[O-])cc1[N+](=O)[O-],-9.65% (inactive)
16,O=C(O)C(Cl)Br (stereo not given),1.54% (inactive)
17,CCCC[N+](=O)[O-],0.704% (inactive)
18,CC(C)C#N,1.49% (inactive)
19,C=COC(C)=O,-5.56% (inactive)
20,S=C1NCCN1,9.12% (inactive)
